Experiment [1] deals with Peroxisome proliferator-activated receptor gamma (Homo sapiens) (UniProt P37231). Nature of the experiment: NVS_NR_hPPARg: NovaScreen (NVS) Nuclear Receptor Binding Assay for human Peroxisome Proliferator-activated Receptor gamma (PPARg) (AID 2283370). The method in brief: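 Fluorescence polarization readout of ligand binding to extracted human PPARg, measured at 2 h. Duplicate single-point screen at 25 uM, then concentration-series retesting; activity defined as signal loss versus DMSO.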

Experiment [2] addresses mouse Estrogen Receptor alpha (Era), Esr1 (gene 13982) (UniProt P19785). Nature of the experiment: NVS_NR_mERa: NovaScreen (NVS) Nuclear Receptor Binding Assay for mouse Estrogen Receptor alpha (Era) (AID 2283378).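 Note: hit means loss of bound radioligand signal relative to DMSO.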 The method in brief:
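Filter radiodetection of radioligand displacement from extracted receptor protein, measured 18 h post-dose. Single 25 uM concentration in duplicate initially, with concentration-series follow-up. Binding loss fitted relative to DMSO.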

The target of experiment [3] is Estrogen receptor beta (Homo sapiens) (UniProt Q92731). Put plainly: OT_ER_ERbERb_1440: Odyssey Thera (OT) 24-hour HEK293T Protein-Complementation Assay for Estrogen Receptor-beta/-beta Homodimer (AID 2283380).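 Note: fluorescence gain from ER beta LBD homodimer complementation read by laser scanning cytometry; scored as signal increase over DMSO baseline for both agonists and antagonists.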 The gist of the method:
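HEK293T cells stably expressing human ER-beta LBD (aa 310-547) PCA homodimer pair, dosed 24 h; formaldehyde-fixed, Draq5-stained. Readout: increase in nuclear (agonist) or nuclear plus cytoplasmic (antagonist) fluorescence intensity versus DMSO, gain-of-signal fitting.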

In experiment [4] the target is Estrogen receptor (Homo sapiens) (UniProt P03372). Put plainly: OT_ERa_GFPERaERE_0480: Odyssey Thera (OT) 8-hour HeLa Transcription Induction Assay for Estrogen Receptor (AID 2283381; active = hit-call score of the fitted dose curve at least 0.9, where 1 is the maximum; inactive = score below 0.9). The gist of the method:
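An 8 h HeLa transcription-induction format with a GFP reporter under ERE control, read by fluorescence microscopy; single endpoint fitted positively with DMSO as baseline.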

The target of experiment [5] is Agonist Androgen Response Element (ARE), AR (gene 367) (UniProt P10275). Nature of the experiment: OT_AR_ARELUC_AG_1440: Odyssey Thera (OT) 24-hour CHO-K1 Luciferase Assay for Agonist Androgen Response Element (ARE) (AID 2283379). The gist of the method: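 Luminescence increase above DMSO, read after a 24 h compound treatment of CHO-K1 cells expressing an androgen response element luciferase reporter, gives the single primary endpoint; concentration-response fitting used the positive direction.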

The target of experiment [6] is Bile acid receptor (Homo sapiens) (UniProt Q96RI1). Nature of the experiment: OT_FXR_FXRSRC1_0480: Odyssey Thera (OT) 8-hour HEK293T Protein-Complementation Assay for Farnesoid X receptor/SRC-1 Co-activator (AID 2283383). The method in brief: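 Readings were taken 8 h after dosing HEK293T cells in a split-reporter complementation format pairing FXR with SRC-1. Increased fluorescence relative to DMSO-treated wells defined activity.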

For experiment [7], the target named is rat Serotonin Transporter (SERT), Slc6a4 (gene 25553) (UniProt P31652). Put plainly: NVS_TR_rSERT: NovaScreen (NVS) Transporter Assay for rat Serotonin Transporter (SERT) (AID 2283375). The method in brief: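 Radioligand binding with competitive displacement on rat forebrain membrane preparations, counted by filtration and scintillation after 1 h. Primary single-point duplicates at 25 uM; active chemicals followed up in concentration-response. DMSO served as baseline.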

In experiment [8] the target is human Norepinephrine Transporter (NET), SLC6A2 (gene 6530) (UniProt P23975). Nature of the experiment: NVS_TR_hNET: NovaScreen (NVS) Transporter Assay for human Norepinephrine Transporter (NET) (AID 2283377).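 For AC50: displacement of radioligand from human NET seen as loss of scintillation signal.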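 Note: cell-free membrane protein extracted from CHO cells expressing human NET.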 The method in brief: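 In this cell-free binding screen, chemicals at 25 uM (duplicate) compete with a radioligand for CHO-derived human NET over 1 hour, with filter-based radiodetection.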

Experiment [9] concerns the target human Dopamine Transporter (DAT), SLC6A3 (gene 6531) (UniProt Q01959). Put plainly: NVS_TR_hDAT: NovaScreen (NVS) Transporter Assay for human Dopamine Transporter (DAT) (AID 2283374).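 Note: activity means loss of bound radioligand signal relative to DMSO.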 The method in brief: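 Extracted human SLC6A3 protein incubated 1 h with radioligand and test chemical; bound fraction separated on filters and counted. Single 25 uM duplicate screen preceded concentration-response follow-up; positive and negative controls on every plate.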

Experiment [10] deals with rat Norepinephrine Transporter (NET), gene 83511. Nature of the experiment: NVS_TR_rNET: NovaScreen (NVS) Transporter Assay for rat Norepinephrine Transporter (NET) (AID 2283373). As to the method:
NVS_TR_rNET is a biochemical, single-readout assay that uses extracted gene-proteins from Rat forebrain membranes in a tissue-based cell-free assay. Measurements were taken 1 hour after chemical dosing in a 48-well plate.NVS_TR_rNET is one of one assay component(s) measured or calculated from the NVS_TR_rNET assay. It is designed to make measurements of radioligand binding, a form of binding reporter, as detected with scintillation counting signals by Filter-based radiodetection technology.Data from the assay component NVS_TR_rNET was analyzed into 1 assay endpoint. This assay endpoint, NVS_TR_rNET, was analyzed in the positive analysis fitting direction relative to DMSO as the negative control and baseline of activity. Using a type of binding reporter, loss-of-signal activity can be used to understand changes in the binding as they relate to the gene Slc6a2. Furthermore, this assay endpoint can be referred to as a primary readout, because the performed assay has only produced 1 assay endpoint. To generalize the intended target to other relatable targets, this assay endpoint is annotated to the transporter intended target family, where the subfamily is neurotransmitter transporter.
Binding assays used specific radioligands (tritiated, iodinated) with non-radioactive competitive displacement ligands in agonist or antagonist protocols (as indicated) and various reference compounds and inhibitors to titrate specific binding to receptors and transporters. Most enzyme assays (CYPs, kinases, phosphatases, proteases, HDACs) used recombinant protein and specific substrates (fluorescence mostly, some colorimetric and radioactive) and inhibitors, followed by a biochemical separation of substrate and product. All assays for the biochemical HTS were initially run in duplicate at a single concentration (10 uM for CYP450 assays and 25 uM for all others). […] Each assay was run with positive and negative controls, and concurrent controls on every plate. […]

Several values for one entry are separate records, joined by “and”; a condition that tells them apart may be missing. Equal entries are not always repeated. Inconclusive results are not listed. The source holds several records for some structures; these can differ, active in one and inactive in another. Activity calls are given as the source filed them. Rule for the calls, unless noted: active = hit-call score of the fitted dose curve at least 0.9, where 1 is the maximum; inconclusive = response in the unintended direction; inactive = score below 0.9.

Peroxisome proliferator-activated receptor gamma (Homo sapiens), sequence (P37231 whole entry, looked up): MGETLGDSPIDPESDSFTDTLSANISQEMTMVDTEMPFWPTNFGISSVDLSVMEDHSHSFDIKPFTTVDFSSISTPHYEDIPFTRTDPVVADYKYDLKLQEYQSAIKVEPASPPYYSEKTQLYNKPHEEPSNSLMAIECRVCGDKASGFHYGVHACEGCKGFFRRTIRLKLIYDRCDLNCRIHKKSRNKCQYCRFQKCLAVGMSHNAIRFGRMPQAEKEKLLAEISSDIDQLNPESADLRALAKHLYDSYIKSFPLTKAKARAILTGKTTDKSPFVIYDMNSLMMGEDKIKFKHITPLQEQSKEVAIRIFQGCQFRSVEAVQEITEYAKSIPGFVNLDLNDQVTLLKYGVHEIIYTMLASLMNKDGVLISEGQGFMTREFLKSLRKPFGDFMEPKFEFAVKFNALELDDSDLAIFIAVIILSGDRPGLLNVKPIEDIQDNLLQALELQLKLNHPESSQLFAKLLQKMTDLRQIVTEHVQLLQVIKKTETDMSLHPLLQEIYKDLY
Estrogen receptor (Homo sapiens), sequence (P03372 whole entry, looked up): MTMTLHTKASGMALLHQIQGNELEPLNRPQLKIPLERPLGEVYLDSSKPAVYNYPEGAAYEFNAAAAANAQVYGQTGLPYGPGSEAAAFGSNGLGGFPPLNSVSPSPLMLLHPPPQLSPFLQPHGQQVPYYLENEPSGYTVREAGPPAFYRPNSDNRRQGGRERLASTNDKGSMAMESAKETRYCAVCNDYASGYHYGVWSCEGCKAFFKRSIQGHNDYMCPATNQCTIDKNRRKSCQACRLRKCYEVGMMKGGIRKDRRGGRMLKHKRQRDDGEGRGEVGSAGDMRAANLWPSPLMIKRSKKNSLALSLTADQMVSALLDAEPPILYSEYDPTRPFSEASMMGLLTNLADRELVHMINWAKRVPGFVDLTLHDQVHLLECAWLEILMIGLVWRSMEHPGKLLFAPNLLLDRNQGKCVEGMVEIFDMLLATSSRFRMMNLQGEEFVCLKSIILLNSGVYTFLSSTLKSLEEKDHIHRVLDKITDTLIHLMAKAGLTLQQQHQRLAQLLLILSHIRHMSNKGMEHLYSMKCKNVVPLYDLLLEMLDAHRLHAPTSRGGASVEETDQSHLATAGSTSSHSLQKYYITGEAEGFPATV
Estrogen receptor beta (Homo sapiens), sequence (Q92731 whole entry, looked up, the tested form may be a part): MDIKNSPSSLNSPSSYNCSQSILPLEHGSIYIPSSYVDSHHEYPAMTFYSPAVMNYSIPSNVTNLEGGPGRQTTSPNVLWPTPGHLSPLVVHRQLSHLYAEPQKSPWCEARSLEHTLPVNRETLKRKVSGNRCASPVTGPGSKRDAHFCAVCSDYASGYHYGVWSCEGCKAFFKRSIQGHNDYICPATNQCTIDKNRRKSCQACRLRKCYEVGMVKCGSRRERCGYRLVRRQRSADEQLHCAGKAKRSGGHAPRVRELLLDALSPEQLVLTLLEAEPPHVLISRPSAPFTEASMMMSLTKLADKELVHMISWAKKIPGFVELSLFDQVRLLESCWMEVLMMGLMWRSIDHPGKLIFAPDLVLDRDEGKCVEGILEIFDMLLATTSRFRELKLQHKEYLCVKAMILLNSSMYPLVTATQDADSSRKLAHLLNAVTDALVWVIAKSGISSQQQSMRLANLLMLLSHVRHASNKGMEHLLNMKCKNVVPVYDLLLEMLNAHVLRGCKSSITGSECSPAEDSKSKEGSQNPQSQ
rat Serotonin Transporter (SERT), Slc6a4 (gene 25553), sequence (P31652 whole entry, looked up): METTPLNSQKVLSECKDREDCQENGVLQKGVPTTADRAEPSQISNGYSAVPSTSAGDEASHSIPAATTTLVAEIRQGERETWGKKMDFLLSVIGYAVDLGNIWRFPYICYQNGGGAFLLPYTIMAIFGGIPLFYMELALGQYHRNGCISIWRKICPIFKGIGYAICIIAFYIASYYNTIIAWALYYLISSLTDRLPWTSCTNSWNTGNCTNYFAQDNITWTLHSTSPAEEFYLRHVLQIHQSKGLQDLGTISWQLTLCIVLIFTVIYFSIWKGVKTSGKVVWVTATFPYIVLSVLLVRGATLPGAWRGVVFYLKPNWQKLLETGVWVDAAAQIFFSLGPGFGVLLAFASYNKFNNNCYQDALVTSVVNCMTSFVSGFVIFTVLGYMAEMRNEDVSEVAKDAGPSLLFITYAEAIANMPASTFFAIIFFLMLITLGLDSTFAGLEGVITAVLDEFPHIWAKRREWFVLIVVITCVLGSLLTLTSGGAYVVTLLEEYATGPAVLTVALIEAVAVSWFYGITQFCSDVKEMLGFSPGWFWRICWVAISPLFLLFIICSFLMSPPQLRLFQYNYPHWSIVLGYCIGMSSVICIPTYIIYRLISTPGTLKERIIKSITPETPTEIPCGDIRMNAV
Bile acid receptor (Homo sapiens), sequence (Q96RI1 whole entry, looked up): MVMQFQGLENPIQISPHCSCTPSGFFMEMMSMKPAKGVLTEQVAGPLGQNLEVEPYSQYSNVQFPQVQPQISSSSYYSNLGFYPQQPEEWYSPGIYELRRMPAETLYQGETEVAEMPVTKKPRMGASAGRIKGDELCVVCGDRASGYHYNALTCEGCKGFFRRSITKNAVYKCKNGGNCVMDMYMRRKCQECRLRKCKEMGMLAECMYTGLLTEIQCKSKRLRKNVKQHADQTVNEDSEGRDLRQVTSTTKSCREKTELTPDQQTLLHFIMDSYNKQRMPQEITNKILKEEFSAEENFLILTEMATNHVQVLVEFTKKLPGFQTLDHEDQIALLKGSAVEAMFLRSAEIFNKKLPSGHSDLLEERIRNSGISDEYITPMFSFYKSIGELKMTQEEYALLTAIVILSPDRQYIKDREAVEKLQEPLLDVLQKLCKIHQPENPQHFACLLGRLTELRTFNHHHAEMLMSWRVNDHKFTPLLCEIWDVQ
Agonist Androgen Response Element (ARE), AR (gene 367), sequence (P10275 whole entry, looked up): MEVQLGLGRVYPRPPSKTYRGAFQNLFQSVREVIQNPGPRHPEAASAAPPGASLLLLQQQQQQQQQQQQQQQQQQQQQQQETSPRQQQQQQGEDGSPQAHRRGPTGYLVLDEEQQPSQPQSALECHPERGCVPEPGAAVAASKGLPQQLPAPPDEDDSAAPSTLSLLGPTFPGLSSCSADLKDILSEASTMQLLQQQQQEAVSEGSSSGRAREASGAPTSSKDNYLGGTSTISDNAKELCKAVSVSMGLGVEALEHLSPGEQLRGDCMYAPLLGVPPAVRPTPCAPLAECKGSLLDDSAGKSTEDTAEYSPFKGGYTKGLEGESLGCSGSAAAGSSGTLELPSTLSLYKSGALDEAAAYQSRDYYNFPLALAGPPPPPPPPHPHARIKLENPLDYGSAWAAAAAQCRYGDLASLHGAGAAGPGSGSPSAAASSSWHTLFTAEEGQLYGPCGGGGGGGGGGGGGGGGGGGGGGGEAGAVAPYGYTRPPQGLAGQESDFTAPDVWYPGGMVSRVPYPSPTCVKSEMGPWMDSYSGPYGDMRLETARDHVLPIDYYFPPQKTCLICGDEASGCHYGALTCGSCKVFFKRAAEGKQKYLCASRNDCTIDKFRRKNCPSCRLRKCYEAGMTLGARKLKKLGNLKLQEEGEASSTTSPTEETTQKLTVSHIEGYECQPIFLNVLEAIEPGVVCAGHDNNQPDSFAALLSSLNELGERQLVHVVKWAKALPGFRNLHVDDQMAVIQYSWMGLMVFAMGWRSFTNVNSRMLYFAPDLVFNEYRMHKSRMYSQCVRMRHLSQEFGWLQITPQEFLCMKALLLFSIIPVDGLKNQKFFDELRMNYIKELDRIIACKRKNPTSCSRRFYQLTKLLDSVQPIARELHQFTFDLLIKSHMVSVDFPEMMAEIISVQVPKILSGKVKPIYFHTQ
human Norepinephrine Transporter (NET), SLC6A2 (gene 6530), sequence (P23975 whole entry, looked up): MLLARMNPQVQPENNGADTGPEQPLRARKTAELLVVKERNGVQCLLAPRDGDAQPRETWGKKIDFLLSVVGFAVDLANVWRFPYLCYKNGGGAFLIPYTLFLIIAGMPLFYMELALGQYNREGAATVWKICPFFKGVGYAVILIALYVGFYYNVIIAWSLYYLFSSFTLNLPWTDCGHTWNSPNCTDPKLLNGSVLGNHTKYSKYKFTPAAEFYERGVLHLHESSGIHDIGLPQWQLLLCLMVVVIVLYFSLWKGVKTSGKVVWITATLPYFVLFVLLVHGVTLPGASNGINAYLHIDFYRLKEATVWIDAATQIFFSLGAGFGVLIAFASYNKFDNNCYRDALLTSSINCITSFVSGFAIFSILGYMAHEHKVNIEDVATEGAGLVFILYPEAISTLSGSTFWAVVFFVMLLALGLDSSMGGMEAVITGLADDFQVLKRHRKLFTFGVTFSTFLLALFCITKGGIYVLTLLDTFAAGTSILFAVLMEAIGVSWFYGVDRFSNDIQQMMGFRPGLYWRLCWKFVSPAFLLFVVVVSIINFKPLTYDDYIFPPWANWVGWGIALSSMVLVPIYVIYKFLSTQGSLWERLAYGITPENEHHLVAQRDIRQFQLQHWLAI
mouse Estrogen Receptor alpha (Era), Esr1 (gene 13982), sequence (P19785 whole entry, looked up): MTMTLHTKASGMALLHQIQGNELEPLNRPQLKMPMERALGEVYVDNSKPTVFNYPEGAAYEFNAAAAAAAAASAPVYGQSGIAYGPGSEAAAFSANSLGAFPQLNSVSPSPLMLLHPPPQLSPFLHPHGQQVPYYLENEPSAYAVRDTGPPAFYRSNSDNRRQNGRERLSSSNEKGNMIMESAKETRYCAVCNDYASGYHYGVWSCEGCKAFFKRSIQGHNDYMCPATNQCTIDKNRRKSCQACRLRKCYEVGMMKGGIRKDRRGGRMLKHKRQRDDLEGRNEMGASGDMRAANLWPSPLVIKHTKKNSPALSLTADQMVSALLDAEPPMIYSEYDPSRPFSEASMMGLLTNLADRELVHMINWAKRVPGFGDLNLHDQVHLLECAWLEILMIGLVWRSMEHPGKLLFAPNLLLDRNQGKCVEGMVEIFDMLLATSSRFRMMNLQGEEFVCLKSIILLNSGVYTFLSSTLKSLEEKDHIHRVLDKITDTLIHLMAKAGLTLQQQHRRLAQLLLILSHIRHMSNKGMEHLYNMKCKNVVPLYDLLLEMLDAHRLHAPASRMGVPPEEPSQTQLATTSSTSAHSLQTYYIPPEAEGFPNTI

Turning to `CCCCCCCCCCCCOC(=O)c1cc(O)c(O)c(O)c1`, the outcome in [1] was inactive. For the same molecule, the values for the AC50 in [2], in experiment [3] and in experiment [4] were 12.4 µM (active), 11.9 µM (active) and 49.2 µM (active), respectively.

In the case of `CCCCc1ccc2ccccc2c1S(=O)(=O)O`, the call in experiment [1], in experiment [3], in experiment [4] and in [6] was inactive. Also, the AC50 (commonly the midpoint of the concentration-response curve, whichever way the signal moves) in experiment [5] was 13.3 µM (active).

In the case of `O=C1OC2(c3ccccc31)c1cc(I)c(O)c(I)c1Oc1c2cc(I)c(O)c1I`, the AC50 in experiment [7] was 0.953 µM (active); in [8] it was 566 nM (active).

For the molecule `CCC(C)c1ccccc1O` (stereo unspecified), the call in [1] and in experiment [3] was inactive.

As for `Cc1cc(C(=C2C=CC(=Nc3ccc(S(=O)(=O)O)cc3)C=C2)c2ccc(Nc3ccc(S(=O)(=O)O)cc3)cc2)cc(S(=O)(=O)O)c1N`, the molecule was called inactive in experiment [1], in [5], in experiment [3], in experiment [4] and in experiment [6].

Take `CN(C)c1ccc(C(=C2C=CC(=[N+](C)C)C=C2)c2ccccc2)cc1`: the AC50 in experiment [9] is 6.41 µM (active) and 3.13 µM (active); in experiment [8], 18.3 µM (active) and 5.15 µM (active).

As to `N=C(N)c1ccc(OCCCCCOc2ccc(C(=N)N)cc2)cc1`, the molecule was called inactive in experiment [10] and in experiment [4]. Also, the results for the concentration at half-maximal activity (AC50) in experiment [9] and in experiment [8] were 4.11 µM (active) and 725 nM (active), respectively.

For `CCCCCCCCCC=CCC1CC(=O)OC1=O` (stereo unspecified), the AC50 is 25 µM (active) in [1] and 21.2 µM (active) in [5]. For the same molecule, the molecule was classed as inactive in experiment [3], in experiment [4] and in experiment [6].

In the case of `CCCCCCCCCCCCCCCCCC[N+](C)(C)Cc1ccccc1`, in [9], the molecule was called inactive. Further, the AC50 in experiment [7] is 7.73 µM (active); in [8], 2490 nM (active).

`O=C(c1ccccc1)c1ccccc1`: the molecule was classed as inactive in experiment [9], in experiment [5] and in experiment [6].

Consider `Clc1ccc(Nc2nnc(Cc3ccncc3)c3ccccc23)cc1`, for which the AC50 in [9] is 0.987 µM (active); in experiment [8] it was 898 nM (active). Also, the outcome in [7] was inactive.

`CC(C)[C@@H]1CC[C@@H](C)C[C@H]1O`: the call in [1], in experiment [3] and in experiment [6] was inactive.

`C=CC(C)(CCC=C(C)C)OC(C)=O` (stereo unspecified): the result in experiment [1], in [2] and in experiment [4] was inactive. The AC50 in experiment [6] is 76 µM (active).

Turning to `CCCCN(C)C`, in [9], the molecule was classed as inactive.

Consider `Oc1cccc2c(O)cccc12`, for which, in experiment [9], the AC50 was 25 µM (active). In experiment [8], the outcome was inactive.

As to `CCCCCc1ccc(O)cc1`, the AC50 in experiment [9] was 6.09 µM (active); in experiment [8], 14600 nM (active).

With `CN(Cc1cnc2nc(N)nc(N)c2n1)c1ccc(C(=O)N[C@@H](CCC(=O)O)C(=O)O)cc1`, in experiment [9], the AC50 was 6.69 µM (active). Moreover, the call in experiment [8], in experiment [2], in experiment [5], in experiment [3], in [4] and in experiment [6] was inactive.

`CCCCCCCCCCCC(=O)O`: the molecule was classed as inactive in experiment [1] and in experiment [3].

Turning to `CCOC(OCC)C(=O)c1ccccc1`, the AC50 in experiment [9] is 7 µM (active).

Take `C[C@]12CC[C@@H]3c4ccc(O)cc4CC[C@H]3[C@@H]1C[C@@H](O)[C@@H]2O`: the AC50 was 15.4 µM (active) in experiment [9] and 0.03 µM (active) in experiment [3].

For the molecule `CN(C)CCOC(c1ccccc1)c1ccccc1`, the results for the AC50 in experiment [10] and in [7] were 2.98 µM (active) and 12.6 µM (active), respectively. For the same molecule, the outcome in experiment [5], in experiment [3] and in experiment [4] was inactive.

Take `O=C(CCCN1CCC(O)(c2ccc(Cl)cc2)CC1)c1ccc(F)cc1`: the call in experiment [10], in experiment [3] and in [6] was inactive.

For the molecule `CCCCCCCCCCCC`, in [1], the AC50 is 0.401 µM (active) and the call was inactive.

On to `CC(O)COc1ccccc1` (stereo unspecified), for which the result in experiment [1], in experiment [8], in experiment [5] and in [3] was inactive.

With `NC(=NCCCCCCN=C(N)/N=C(\N)Nc1ccc(Cl)cc1)/N=C(\N)Nc1ccc(Cl)cc1`, the AC50 in experiment [9] was 0.458 µM (active); in experiment [7] it was 0.322 µM (active); in experiment [8], 356 nM (active); in experiment [2], 137 nM (active) and 292 nM (active); in [4] it was 24.5 µM (active). Further, the call in experiment [5] was inactive.

With `Oc1cc2ccccc2cc1O`, the molecule was classed as inactive in [8].

As to `c1cnc2c(c1)ccc1cccnc12`, the molecule was called inactive in experiment [3].

`CCCCCCCCCCCCCC[n+]1ccccc1`: the result in experiment [2] was inactive.

For `CCCCCCCCCCCCCCC`, the molecule was called inactive in experiment [8] and in [3].

For `Cc1ccc(S(=O)(=O)O)cc1`, in experiment [3], the call was inactive.

As for `CCCCCCC(C)(C)C(=O)O`, the call in experiment [5], in [3], in experiment [4] and in experiment [6] was inactive.

As to `CCCCCCOC(=O)c1ccc(O)cc1`, the AC50 in experiment [2] is 3.82 µM (active).

With `O=C1NS(=O)(=O)c2ccccc21`, the outcome in experiment [3] was inactive.

Turning to `Cc1cc(C(C)(C)C)c(O)c(C(C)(C)C)c1`, the molecule was classed as inactive in experiment [3]. Also, the AC50 in experiment [6] is 11.3 µM (active).

`Cc1cc(Cc2cc(C)cc(C(C)(C)C)c2O)c(O)c(C(C)(C)C)c1`: the molecule was classed as inactive in [3] and in experiment [4].

Turning to `O=S(=O)(O)c1ccccc1`, the molecule was classed as inactive in experiment [3] and in experiment [6].

As to `NCc1cccc(CN)c1`, the AC50 in experiment [2] was 6.34 µM (active). Moreover, the result in experiment [3] and in [4] was inactive.

In the case of `O=C(O)c1cccc(C(=O)O)n1`, the result in experiment [3] and in experiment [4] was inactive.

On to `CCCCCC(C)OC(=O)COc1ccc(Cl)c2cccnc12` (stereo unspecified), for which, in experiment [4], the outcome was inactive. Moreover, the AC50 in experiment [6] was 44 µM (active).

Turning to `Clc1ccc2c(Cl)ccnc2c1`, the AC50 in experiment [8] is 25000 nM (active).

Regarding `c1ccc2c(c1)CCC2`, the result in experiment [8] was inactive.

Take `CCCCCCc1ccc(N)cc1`: the results for the AC50 in [2] and in experiment [6] were 0.138 µM (active) and 17 µM (active), respectively. The call in experiment [5], in experiment [3] and in experiment [4] was inactive.

Consider `CC(=O)Nc1ccc(O)cc1`, for which the call in experiment [5] and in experiment [3] was inactive.

Source of the values: PubChem BioAssay (EPA / NIEHS).
